{"source": "PubChem BioAssay (NCI)", "key": {"[1]": {"test": "NCI Yeast Anticancer Drug Screen. Data for the rad52 strain (AID 147);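 further: 0% = growth of vehicle-treated control cultures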", "settings": "S. cerevisiae rad52 mutant growth inhibition, hits give high values", "method_in_brief": "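Yeast strain carrying a DNA damage repair alteration was exposed to test compounds. Growth inhibition was measured relative to vehicle-treated controls.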"}, "[2]": {"test": "NCI Yeast Anticancer Drug Screen. Data for the wt1 strain (AID 149);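 further: 0% = growth of vehicle-treated wt1 cultures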", "settings": "S. cerevisiae wt1 strain (SPY 50644) growth inhibition, hits give high values", "method_in_brief": "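Yeast wt1 strain exposed to compounds; growth inhibition measured relative to vehicle-treated controls.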"}, "[3]": {"test": "NCI Yeast Anticancer Drug Screen. Data for the rad50EPP+ strain (AID 151);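 further: 0% = growth of vehicle-treated control cultures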", "settings": "S. cerevisiae rad50 mutant strain, hits give high values", "method_in_brief": "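Yeast strain carrying rad50 alteration (rad50EPP+) exposed to compounds; growth inhibition measured relative to vehicle-treated controls.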"}, "[4]": {"test": "NCI Yeast Anticancer Drug Screen. Data for the rad50 strain (AID 155);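 further: 0% = growth of vehicle-only cultures of the same strain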", "settings": "S. cerevisiae rad50 strain growth inhibition, hits give high values", "method_in_brief": "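Yeast carrying a defined DNA repair defect were exposed to test compounds, and growth was compared with vehicle-treated controls to give percent inhibition.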"}, "[5]": {"test": "NCI Yeast Anticancer Drug Screen. Data for the mec2-1 strain (AID 157)", "settings": "S. cerevisiae mec2-1 strain, hits give high values", "method_in_brief": "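mec2-1 yeast strain, carrying an alteration in DNA damage repair or cell cycle control, was exposed to compounds; growth inhibition was measured relative to vehicle-treated controls.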"}, "[6]": {"test": "NCI Yeast Anticancer Drug Screen. Data for the rad14 strain (AID 159);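 further: 0% = growth of vehicle-treated control cultures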", "settings": "S. cerevisiae rad14 strain growth inhibition, hits give high values", "method_in_brief": "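Yeast cells carrying a defined DNA-repair defect were exposed to compounds, and growth inhibition was calculated relative to vehicle-treated control cultures.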"}, "[7]": {"test": "NCI Yeast Anticancer Drug Screen. Data for the sgs1 mgt1 strain (AID 161);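 further: 0% = growth of cultures given vehicle only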", "settings": "S. cerevisiae sgs1 mgt1 strain, hits give high values", "method_in_brief": "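Compounds are added to genetically altered yeast, and growth is compared with cultures given vehicle alone to give percent inhibition.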"}, "[8]": {"test": "NCI Yeast Anticancer Drug Screen. Data for the CLN2oe strain (AID 163);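 further: 0% = growth of vehicle-only control cultures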", "settings": "S. cerevisiae CLN2oe strain, hits give high values", "method_in_brief": "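Yeast cells carrying a defined cell-cycle control alteration were exposed to test compounds. Growth inhibition was scored against vehicle-treated control cultures.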"}, "[9]": {"test": "NCI Yeast Anticancer Drug Screen. Data for the cln2 rad14 strain (AID 165);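 further: 0% = growth equal to vehicle treated cultures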", "settings": "S. cerevisiae cln2 rad14 strain, hits give high values", "method_in_brief": "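Yeast carrying cln2 and rad14 alterations (cell cycle control and DNA damage repair) were exposed to compounds. Growth inhibition was measured against vehicle-treated controls.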"}, "[10]": {"test": "NCI Yeast Anticancer Drug Screen. Data for the bub3 strain (AID 167)", "settings": "S. cerevisiae bub3 mutant strain, hits give high values", "method_in_brief": "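Compounds were applied to a genetically altered yeast strain carrying a cell-cycle control defect. Growth inhibition was scored against vehicle-treated controls.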"}, "[11]": {"test": "NCI Yeast Anticancer Drug Screen. Data for the wt2 strain (AID 169);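 further: 0% = growth of vehicle-treated yeast cultures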", "settings": "S. cerevisiae wt2 strain growth inhibition, hits give high values", "method_in_brief": "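Yeast cells were exposed to test compounds, and growth inhibition was measured relative to vehicle-treated controls.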"}, "[12]": {"test": "NCI Yeast Anticancer Drug Screen. Data for the mlh1 strain (AID 171);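 further: 0% = growth of vehicle-treated control cultures of the same strain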", "settings": "S. cerevisiae mlh1 strain growth inhibition, hits give high values", "method_in_brief": "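Yeast carrying a defined genetic alteration in DNA damage repair or cell cycle control were exposed to test compounds. Growth inhibition was measured relative to vehicle-treated controls.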"}, "[13]": {"test": "NCI Yeast Anticancer Drug Screen. Data for the mlh1 rad18 strain (AID 175)", "settings": "S. cerevisiae mlh1 rad18 strain growth inhibition, hits give high values", "method_in_brief": "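Growth inhibition of the yeast strain was measured after compound exposure and expressed relative to vehicle-treated controls. The strain carries defined defects in DNA damage repair.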"}, "[14]": {"test": "NCI Yeast Anticancer Drug Screen. Data for the rad18 strain (AID 177)", "settings": "S. cerevisiae rad18 mutant growth inhibition, hits give high values", "method_in_brief": "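Yeast carrying a defined DNA damage repair alteration were exposed to compounds. Growth inhibition was expressed relative to vehicle-treated controls.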"}, "[15]": {"settings": "at 5.0 µM (retest, dose inferred, filed as 0.5)"}, "[16]": {"settings": "at 50.0 µM (retest, dose inferred, filed as 5.0)"}}, "note": "About 79,000 compounds went through this panel and 15% of them were active in at least one assay; those are over-represented in the sample as a whole. Unmarked numbers belong to inactive results. Calls of active or inactive are those of the source. No stated cut-off is given here; in the data, active means growth inhibition above about 70%; inactive means the rest.", "data": [{"smiles": "COc1ccccc1/C=C\\C(=O)C1COCN1", "note": "(stereo not drawn)", "values": [{"measurement": "growth inhibition", "setting": "[1]; at 1.2 µM", "value": 4, "unit": "%"}, {"measurement": "growth inhibition", "setting": "[1]; at 3.7 µM", "value": 14, "unit": "%"}, {"measurement": "growth inhibition", "setting": "[1]; at 11.0 µM", "value": 25, "unit": "%"}, {"measurement": "growth inhibition", "setting": "[1]; at 33.0 µM", "value": "71% (active)"}, {"measurement": "growth inhibition", "setting": "[1]; at 100.0 µM", "value": "99% (active)"}, {"measurement": "growth inhibition", "setting": "[2]; at 1.2 µM", "value": -4, "unit": "%"}, {"measurement": "growth inhibition", "setting": "[2]; at 3.7 µM", "value": -4, "unit": "%"}, {"measurement": "growth inhibition", "setting": "[2]; at 11.0 µM", "value": -7, "unit": "%"}, {"measurement": "growth inhibition", "setting": "[2]; at 33.0 µM", "value": 19, "unit": "%"}, {"measurement": "growth inhibition", "setting": "[2]; at 100.0 µM", "value": "99% (active)"}, {"measurement": "growth inhibition", "setting": "[3]; at 1.2 µM", "value": 11, "unit": "%"}, {"measurement": "growth inhibition", "setting": "[3]; at 3.7 µM", "value": 20, "unit": "%"}, {"measurement": "growth inhibition", "setting": "[3]; at 11.0 µM", "value": 42, "unit": "%"}, {"measurement": "growth inhibition", "setting": "[3]; at 33.0 µM", "value": "73% (active)"}, {"measurement": "growth inhibition", "setting": "[3]; at 100.0 µM", "value": "92% (active)"}, {"measurement": "growth inhibition", "setting": "[4]; at 1.2 µM", "value": 9, "unit": "%"}, {"measurement": "growth inhibition", "setting": "[4]; at 3.7 µM", "value": 6, "unit": "%"}, {"measurement": "growth inhibition", "setting": "[4]; [15]", "value": -141, "unit": "%"}, {"measurement": "growth inhibition", "setting": "[4]; at 11.0 µM", "value": 12, "unit": "%"}, {"measurement": "growth inhibition", "setting": "[4]; at 33.0 µM", "value": "95% (active)"}, {"measurement": "growth inhibition", "setting": "[4]; [16]", "value": "82% (active)"}, {"measurement": "growth inhibition", "setting": "[4]; at 50.0 µM", "value": "97.2% (active)"}, {"measurement": "growth inhibition", "setting": "[4]; at 100.0 µM", "value": "98% (active)"}, {"measurement": "growth inhibition", "setting": "[5]; at 1.2 µM", "value": 4, "unit": "%"}, {"measurement": "growth inhibition", "setting": "[5]; at 3.7 µM", "value": 5, "unit": "%"}, {"measurement": "growth inhibition", "setting": "[5]; [15]", "value": -49, "unit": "%"}, {"measurement": "growth inhibition", "setting": "[5]; at 11.0 µM", "value": 12, "unit": "%"}, {"measurement": "growth inhibition", "setting": "[5]; at 33.0 µM", "value": 38, "unit": "%"}, {"measurement": "growth inhibition", "setting": "[5]; [16]", "value": 28, "unit": "%"}, {"measurement": "growth inhibition", "setting": "[5]; at 50.0 µM", "value": "98.7% (active)"}, {"measurement": "growth inhibition", "setting": "[5]; at 100.0 µM", "value": "99% (active)"}, {"measurement": "growth inhibition", "setting": "[6]; at 1.2 µM", "value": 0, "unit": "%"}, {"measurement": "growth inhibition", "setting": "[6]; at 3.7 µM", "value": -1, "unit": "%"}, {"measurement": "growth inhibition", "setting": "[6]; at 11.0 µM", "value": 9, "unit": "%"}, {"measurement": "growth inhibition", "setting": "[6]; at 33.0 µM", "value": 38, "unit": "%"}, {"measurement": "growth inhibition", "setting": "[6]; at 100.0 µM", "value": "99% (active)"}, {"measurement": "growth inhibition", "setting": "[7]; [15]", "value": -63, "unit": "%"}, {"measurement": "growth inhibition", "setting": "[7]; [16]", "value": "75% (active)"}, {"measurement": "growth inhibition", "setting": "[7]; at 50.0 µM", "value": "84.7% (active)"}, {"measurement": "growth inhibition", "setting": "[8]; at 1.2 µM", "value": 2, "unit": "%"}, {"measurement": "growth inhibition", "setting": "[8]; at 3.7 µM", "value": 1, "unit": "%"}, {"measurement": "growth inhibition", "setting": "[8]; at 11.0 µM", "value": 1, "unit": "%"}, {"measurement": "growth inhibition", "setting": "[8]; at 33.0 µM", "value": 13, "unit": "%"}, {"measurement": "growth inhibition", "setting": "[8]; at 100.0 µM", "value": "98% (active)"}, {"measurement": "growth inhibition", "setting": "[9]; [15]", "value": -57, "unit": "%"}, {"measurement": "growth inhibition", "setting": "[9]; [16]", "value": -60, "unit": "%"}, {"measurement": "growth inhibition", "setting": "[9]; at 50.0 µM", "value": 7.45, "unit": "%"}, {"measurement": "growth inhibition", "setting": "[10]; at 1.2 µM", "value": 0, "unit": "%"}, {"measurement": "growth inhibition", "setting": "[10]; at 3.7 µM", "value": 9, "unit": "%"}, {"measurement": "growth inhibition", "setting": "[10]; [15]", "value": -53, "unit": "%"}, {"measurement": "growth inhibition", "setting": "[10]; at 11.0 µM", "value": 18, "unit": "%"}, {"measurement": "growth inhibition", "setting": "[10]; at 33.0 µM", "value": 69, "unit": "%"}, {"measurement": "growth inhibition", "setting": "[10]; [16]", "value": 69, "unit": "%"}, {"measurement": "growth inhibition", "setting": "[10]; at 50.0 µM", "value": "97.3% (active)"}, {"measurement": "growth inhibition", "setting": "[10]; at 100.0 µM", "value": "99% (active)"}, {"measurement": "growth inhibition", "setting": "[11]; at 1.2 µM", "value": 2, "unit": "%"}, {"measurement": "growth inhibition", "setting": "[11]; at 3.7 µM", "value": 1, "unit": "%"}, {"measurement": "growth inhibition", "setting": "[11]; at 11.0 µM", "value": 0, "unit": "%"}, {"measurement": "growth inhibition", "setting": "[11]; at 33.0 µM", "value": 37, "unit": "%"}, {"measurement": "growth inhibition", "setting": "[11]; at 100.0 µM", "value": "99% (active)"}, {"measurement": "growth inhibition", "setting": "[12]; at 1.2 µM", "value": 9, "unit": "%"}, {"measurement": "growth inhibition", "setting": "[12]; at 3.7 µM", "value": 2, "unit": "%"}, {"measurement": "growth inhibition", "setting": "[12]; at 11.0 µM", "value": 12, "unit": "%"}, {"measurement": "growth inhibition", "setting": "[12]; at 33.0 µM", "value": "83% (active)"}, {"measurement": "growth inhibition", "setting": "[12]; at 100.0 µM", "value": "99% (active)"}, {"measurement": "growth inhibition", "setting": "[13]; [15]", "value": -122, "unit": "%"}, {"measurement": "growth inhibition", "setting": "[13]; [16]", "value": "82% (active)"}, {"measurement": "growth inhibition", "setting": "[13]; at 50.0 µM", "value": "99.1% (active)"}, {"measurement": "growth inhibition", "setting": "[14]; at 1.2 µM", "value": 0, "unit": "%"}, {"measurement": "growth inhibition", "setting": "[14]; at 3.7 µM", "value": 5, "unit": "%"}, {"measurement": "growth inhibition", "setting": "[14]; at 11.0 µM", "value": 15, "unit": "%"}, {"measurement": "growth inhibition", "setting": "[14]; at 33.0 µM", "value": 67, "unit": "%"}, {"measurement": "growth inhibition", "setting": "[14]; at 100.0 µM", "value": "98% (active)"}]}]}
